Test systems include KIT-autoinhibited; KIT; LATS1; LATS2; LCK; LIMK1; LIMK2; LRRK2; LTK; LYN; MAK.
Common to all, as to settings: concentration: 1 μM, replicates: in singlicate; n = 1
The test system of test [1] is JAK1(JH2domain-pseudokinase).
Test [2] concerns JAK2(JH1domain-catalytic).
In test [3] the test system is JAK3(JH1domain-catalytic).
A further test deals with T1, JNK1.
T1 construct: gene MAPK8

A further test deals with T2, JNK2.
T2 construct: gene MAPK9

For a further test, the system named is T3, JNK3.
T3 construct: gene MAPK10

The subject of the next test is T4, LKB1.
T4 construct: gene STK11

The test system of the next test is T5, LOK.
T5 construct: gene STK10

The next test concerns T6, LZK.
T6 construct: gene MAP3K13
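Further: KINOMEscan kinase panel screen.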

`COc1ccc(C)c(Nc2ccnc(Nc3ccc(-c4cnc[nH]4)cc3)n2)c1.Cl` [GW784041]: the “%Inh” value in test [1] is given as 76%; in [2] it was 14%; in test [3] it was 0%; with JNK1 it was 14%; in the test on JNK2, 0%; in the test with JNK3, 0%. Moreover, the “%Inh” value in the test with KIT-autoinhibited worked out at 0%; in the test with KIT, 70%; in the test on LATS1, 12%; in the test on LATS2 it was 0%; in the test on LCK it was 75%; with LIMK1, 31%. Moreover, the “%Inh” value with LIMK2 amounted to 16%; in the test on LKB1 it was 0%; in the test with LOK, 57%; in the test on LRRK2, 0%; in the test with LTK it was 42%; in the test on LYN it was 30%. The “%Inh” value with LZK and in the test with MAK was 0% each time.
Regarding `COc1cccc2c(-c3ccncc3)c(-c3ccc(F)cc3)nn12` [GW468513], the “%Inh” value in test [1] was determined as 67%; in test [2], 11%; in [3], 0%; in the test on JNK1, 96%; in the test with JNK2 it was 99.8%; in the test with JNK3, 99.9%. The “%Inh” value in the test with KIT-autoinhibited came out at 0%; in the test on KIT, 8%; with LATS1, 0%; with LATS2 it was 8%; in the test on LCK it was 23%; in the test with LIMK1 it was 0%. The “%Inh” value in the test with LIMK2 came to 0%; in the test with LKB1, 0%; with LOK, 0%; in the test on LRRK2, 48%; in the test on LTK, 28%; in the test with LYN, 0%. Besides, the “%Inh” value with LZK is on record as 0%; with MAK, 27%.
For the compound `Cn1cc(-c2ccc3c(c2)CCN3C(=O)Cc2cc(F)cc(C(F)(F)F)c2)c2c(N)ncnc21` [GSK2635225], the “%Inh” value is listed as 3% in [1]; 10% in [2]; 0% in test [3]; 0% in the test with JNK1; 13% in the test on JNK2; 0% with JNK3. Also, the “%Inh” value came out at 16% in the test on KIT-autoinhibited; 100% with KIT; 0% with LATS1; 4% in the test with LATS2; 62% in the test on LCK; 0% with LIMK1. Also, the “%Inh” value in the test with LIMK2 came out at 0%; with LKB1, 16%; with LOK it was 84%; in the test with LRRK2, 0%; in the test with LTK, 18%; with LYN, 26%. The “%Inh” value in the test with LZK came to 3%; in the test on MAK it was 26%.
In the case of `NCCC(NC(=O)c1cc(Br)c(-c2ccnc3[nH]ccc23)s1)c1ccccc1.O=C(O)C(F)(F)F.O=C(O)C(F)(F)F` (centres unmarked) [GSK1307810], the “%Inh” value was 0% in [1]; 97.1% in [2]; 98.7% in test [3]; 30% in the test with JNK1; 15% with JNK2; 16% with JNK3. The “%Inh” value in the test on KIT-autoinhibited was found to be 0%; in the test on KIT, 73%; in the test with LATS1, 83%; in the test on LATS2 it was 93%; in the test with LCK, 12%; with LIMK1, 12%. For the same compound, the “%Inh” value in the test on LIMK2 stood at 30%; in the test with LKB1, 29%; in the test with LOK it was 0%; in the test with LRRK2 it was 14%; with LTK it was 0%; with LYN, 7%. Further, the “%Inh” value with LZK and in the test with MAK was 30% each time.
On to `CSc1ccc(NC2=C(c3ccc(Cl)cc3)C(=O)NC2=O)cc1` [SB-317658], for which the “%Inh” value in test [1] was found to be 0%; in test [2], 0%; in test [3] it was 0%; with JNK1, 0%; in the test with JNK2, 19%; in the test on JNK3, 3%. Besides, the “%Inh” value is 0% in the test with KIT-autoinhibited; 29% in the test with KIT; 8% with LATS1; 0% in the test with LATS2; 0% with LCK; 11% in the test with LIMK1. Moreover, the “%Inh” value came out at 1% in the test on LIMK2; 54% in the test on LKB1; 29% in the test with LOK; 43% in the test with LRRK2; 27% in the test on LTK; 26% in the test with LYN. Further, the “%Inh” value in the test on LZK was 0%; in the test with MAK, 37%.
Take `COc1cccc(-c2nc(-c3ccccc3)[nH]c2-c2ccncc2)c1` [SB-610250]: the “%Inh” value in test [1] was 12%; in test [2], 17%; in [3] it was 0%; with JNK1, 30%; in the test with JNK2 it was 83%; in the test with JNK3 it was 90%. Moreover, the “%Inh” value turned out to be 0% in the test with KIT-autoinhibited; 0% in the test on KIT; 45% in the test on LATS1; 0% in the test on LATS2; 16% with LCK; 20% in the test on LIMK1. The “%Inh” value with LIMK2 was 0%; with LKB1, 4%; in the test on LOK it was 0%; with LRRK2 it was 14%; in the test with LTK it was 0%; with LYN it was 0%. Besides, the results for the “%Inh” value in the test with LZK and with MAK were 0% and 47%, respectively.
Take `Cc1cccc(Nc2nc(N[C@H]3CCCC[C@H]3N)ncc2C(N)=O)c1.Cl` [GSK986310]: the “%Inh” value in test [1] is 91.4%; in test [2], 87%; in test [3] it was 80%; with JNK1, 62%; in the test with JNK2, 36%; with JNK3, 27%. In addition, the “%Inh” value in the test on KIT-autoinhibited was 0%; in the test with KIT it was 37%; in the test on LATS1, 18%; in the test on LATS2, 7%; in the test on LCK, 47%; in the test with LIMK1, 15%. Moreover, the “%Inh” value was 18% in the test on LIMK2; 0% in the test on LKB1; 0% in the test on LOK; 21% with LRRK2; 52% in the test with LTK; 34% in the test on LYN. Further, the “%Inh” value came to 0% with LZK and 27% with MAK.
Take `CN(c1ccc2c(c1)nc(NCc1ccccc1)n2C)c1ccnc(Nc2ccc(CS(C)(=O)=O)cc2)n1.Cl` [GW811603]: the “%Inh” value in [1] is reported as 0%; in test [2] it was 60%; in test [3], 99.2%; in the test with JNK1, 65%; in the test with JNK2, 40%; with JNK3 it was 47%. The “%Inh” value in the test with KIT-autoinhibited is on record as 80%; in the test with KIT it was 100%; with LATS1, 0%; with LATS2, 0%; with LCK, 59%; in the test with LIMK1 it was 1%. Also, the “%Inh” value was found to be 0% in the test with LIMK2; 0% with LKB1; 99.5% in the test on LOK; 0% in the test with LRRK2; 37% in the test with LTK; 52% with LYN. For the same compound, the “%Inh” value with LZK turned out to be 0%; in the test on MAK, 33%.
As to `O=C(O)C(F)(F)F.O=c1[nH]ccc2nc(N[C@@H]3CCNC3)nc(Nc3cc(Cl)cc(Cl)c3)c12` [GSK2188764], the “%Inh” value in test [1] came to 98%; in [2], 92.2%; in test [3] it was 100%; in the test on JNK1, 36%; in the test with JNK2, 7%; in the test with JNK3, 25%. Moreover, the “%Inh” value amounted to 2% in the test with KIT-autoinhibited; 73% in the test with KIT; 42% with LATS1; 59% in the test with LATS2; 0% with LCK; 19% in the test on LIMK1. Further, the “%Inh” value in the test on LIMK2 came to 13%; in the test on LKB1 it was 43%; in the test on LOK it was 70%; in the test on LRRK2, 97.3%; in the test with LTK, 31%; with LYN, 21%. The “%Inh” value in the test on LZK came to 7%; with MAK, 16%.
As to `COc1ccc(NC(=O)c2ccoc2)cc1-c1ccc(C(=O)NCC2CC2)cc1` [GW810437], the “%Inh” value turned out to be 0% in test [1]; 47% in test [2]; 0% in test [3]; 23% in the test on JNK1; 23% with JNK2; 11% with JNK3. Also, the “%Inh” value was 17% with KIT-autoinhibited; 0% in the test on KIT; 12% with LATS1; 0% with LATS2; 0% with LCK; 2% in the test on LIMK1. The “%Inh” value in the test on LIMK2 was determined as 0%; in the test with LKB1, 52%; in the test on LOK, 28%; in the test with LRRK2, 20%; in the test on LTK, 16%; in the test on LYN, 0%. Moreover, the “%Inh” value in the test with LZK was found to be 19%; with MAK it was 13%.

The values above are taken from paper PMC5540273 (PLoS ONE, 2017).
